Measurements published in PubChem BioAssay (Tox21).
Inconclusive results are not listed. Values without a mark were called inactive. The call rests on the fitted dose curve.

Experiment: p53 small molecule agonists, cell-based qHTS assay with rat liver microsomes: qHTS cell viability counter screen (AID 1963580); further: nearly all actives have a fitted effect of over 45% in size
Conditions: p53RE-bla HCT-116 + rat microsomes, ATP viability, 16 h; series mostly up to 66 µM; activity change, negative = cytotoxicity: at the top concentration
Text: National Center for Advancing Translational Sciences [NCATS]
Division of Preclinical Innovation [DPI]
U.S. Environmental Protection Agency [EPA]
National Institutes of Environmental Health Sciences [NIEHS]
National Toxicology Program [NTP]
U.S. Food and Drug Administration [FDA]
p53, a tumor suppressor protein, is activated following cellular insult, including DNA damage and other cellular stresses. The activation of p53 regulates cell fate by inducing DNA repair, cell cycle arrest, apoptosis, or cellular senescence. The activation of p53, therefore, is a good indicator of DNA damage and other cellular stresses. The CellSensor p53RE-bla HCT-116 cell line contains a stably integrated beta-lactamase reporter gene under control of the p53 response elements. The activation of the reporter gene under culture conditions can be detected by fluorescence intensity. This cell line was used to screen the Tox21 10K compound library in the condition of presence of rat liver microsomes and to identify agonists that activate the p53 signaling pathway after in vitro metabolic activation (Ooka et al., Archive of Toxicology 96:1975-1987, 2022). The cytotoxicity of the Tox21 compound library against the p53 RE-bla HCT-116 cell line was tested in parallel by measuring the intra cellular ATP content in the same wells.
Tox21 Assay Protocol Summary:
The p53RE-bla cells were dispensed at 4,000cells/3ul/well in 1536-well black-clear bottom plates. After the assay plates were incubated at 37 C, 5% CO2 incubator for 5 hours, 23 nL of compounds dissolved in DMSO, positive controls or DMSO only was transferred to the assay plate. Following compound addition, 3 uL of rat liver microsomes (Molecular Toxicology, Boone, NC) at final concentration of 0.5 mg/mL and 1uL of B-Nicotinamide adenine dinucleotide 2'-phosphate (NADPH) at final concentration of 0.5 mg/mL were transferred to the assay plate. The plates were incubated at 37 C for 16 hours. 1 uL of LiveBLAzer detection mixture was added to each well and the plates were incubated at room temperature in the dark for 2 h. Fluorescence intensity at 460 and 530 nm emission and 405 nm excitation were measured by an Envision plate reader. For cell viability readout that measures cytotoxicity, 4 ul/well of CellTiter-Glo reagent was added into the assay plates using a Flying Reagent Dispenser. After 30 min incubation at room temperature, the luminescence intensity in the plates was measured using a ViewLux plate reader.
On the % scale 0 is the no-effect control and ±100 the full control effect.

Structure (SMILES)	activity change, negative = cytotoxicity
CCOC(=O)CC#N	0.101%
CCCC(C(=O)OCCN(CC)CC)(c1ccccc1)c1ccccc1	4.69% [at 30.3 µM]
CCOC(=O)OCC/C(SC(=O)OCC)=C(\C)N(C=O)Cc1cnc(C)nc1N	7.5% [at 30.3 µM]
CC(C)c1cc(C(C)C)cc(C(C)C)c1	-4.94%
Cc1nc2ccccn2c(=O)c1CCN1CCC(C(=O)c2ccc(F)cc2)CC1	-8.9% [at 30.3 µM]
CCCCCCCCOc1ccccc1C(=O)Nc1ccc(C(=O)OCC[N+](C)(CC)CC)cc1	3.92% [at 30.3 µM]
OC[C@H]1O[C@@H](O[C@@H]2[C@@H](CO)O[C@](O)(CO)[C@H]2O)[C@H](O)[C@@H](O)[C@H]1O	-0.423% [at 30.3 µM]
CO[C@H]1C=CO[C@@]2(C)Oc3c(C)c(O)c4c(O)c(cc(O)c4c3C2=O)NC(=O)/C(C)=C\C=C/[C@H](C)[C@H](O)[C@@H](C)[C@@H](O)[C@@H](C)[C@H](OC(C)=O)[C@@H]1C	0.811%
CC(C)(C)c1n[nH]c(=S)n(N)c1=O	0.443%
Oc1ccc(-c2ccc(O)cc2)cc1	2.49%
CN1CC(=O)N/C1=N/C(=O)Nc1cccc(Cl)c1	0.925% [at 30.3 µM]
O=C(c1ccc(O)cc1)c1ccc(Cl)cc1	6.04%
C=CCN1CCc2nc(N)sc2CC1	-2.58% [at 30.3 µM]
CCCc1nn(C)c2c(=O)[nH]c(-c3cc(S(=O)(=O)N4CCN(C)CC4)ccc3OCC)nc12	-1.06% [at 30.3 µM]
Cc1cc(C)c(NC(=O)CN(CC(=O)O)CC(=O)O)c(C)c1Br	1.01% [at 30.3 µM]
O=C=Nc1cccc(C(F)(F)F)c1	0.236%
O=C(OCC(COC(=O)c1ccccc1)(COC(=O)c1ccccc1)COC(=O)c1ccccc1)c1ccccc1	0%
CCCCCCCCCCCCCC=O	0.418% [at 5.99 µM]
CCOC(=O)CC	11.6%
CC1CC(C)C(=O)C1=O (stereo not given)	-0.669%

Structure (SMILES)	activity change, negative = cytotoxicity
CC(O)COC(C)(C)C (stereo not given)	5.75%
CCn1cc(C(=O)O)c(=O)c2cc(F)c(N3CCNCC3)cc21	-0.251% [at 30.3 µM]
CC(C)CC(=O)C1C(=O)c2ccccc2C1=O	-5.54%
CC1OCCC1=O (stereo not given)	-2.86%
O=C(NCCN1CCOCC1)c1ccc(Cl)cc1	-0.412% [at 30.3 µM]
C#Cc1ccc(-c2ccccc2F)cc1	-0.98% [at 30.3 µM]
CCCCCCCCCCCCCCN(C)C	-0.358% [at 13.5 µM]
Oc1ccccc1C=NCc1ccccc1	-11.3% [at 30.3 µM]
CC(C(=O)O)c1ccc2c(c1)Cc1cccnc1O2 (stereo not given)	1.61% [at 30.3 µM]
CCCC1CCC(=O)O1 (stereo not given)	-5.08%
O=S(=O)(O)c1ccc(O)c2ncccc12	-0.606%
O=C(O)c1ccc2cc(O)ccc2c1	0.598%
CCOCC(O)COc1ccc(NC(=O)CC[S+](C)C)cc1 (stereo not given)	0.455% [at 30.3 µM]
CCOc1ccccc1O[C@H](c1ccccc1)[C@H]1CNCCO1	0.292% [at 30.3 µM]
Cc1ccccc1C(=O)Nc1ccc(C(=O)N2CCCC(N(C)C)c3ccccc32)cc1 (stereo not given)	5.82% [at 30.3 µM]
CCCCCCOC(=O)CCCCC(=O)OCCCCCC	1.04%
C[C@@H]1O[C@@H](O[C@@H]2[C@@H](O)[C@H](OCCc3ccc(O)c(O)c3)O[C@H](CO[C@@H]3O[C@H](CO)[C@@H](O)[C@H](O)[C@H]3O)[C@H]2OC(=O)/C=C/c2ccc(O)c(O)c2)[C@H](O)[C@H](O)[C@H]1O	0.223%
C=COCCCCO	4.02%
CCCCCCC1CCCC(=O)O1 (stereo not given)	-4.19%
O=C(NS(=O)(=O)/C=C/c1ccccc1)c1ccc(F)cc1Cl	5.88%
